Screening data as filed in PubChem.
miR-122 sensor – blocks miR-122 activity in Huh7 sensor cells; Huh7 miR-122 Renilla luciferase sensor, 48 h; neutral wells = 0, positive control = 100; activation (reporter increase), % at 12.5 µM; actives 0.3% (n = 340,000); AID 602342;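 active = mean replicate activation score at least 90 and every replicate individually at or above 90; inconclusive = only one of the two criteria met; inactive = neither criterion met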;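 also: higher luciferase means less miR-122 activity so hits act as miR-122 inhibitors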
C2C12 statin – protects C2C12 myotubes from simvastatin toxicity; ATP luminescence, 48 h; scaled: DMSO 0, geranylgeraniol control 100; rescue of ATP level, % at 7.49 µM; actives 0.78% (n = 330,000);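 active = mean ATP rescue above about 67%, or every replicate alone reaching that limit, limit read from the data, passing the limit was not always enough; inconclusive = no clear call, values can overlap the other calls; inactive = mean under the limit and some replicate under it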;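 also: myotubes were challenged with 10 µM simvastatin during compound exposure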
PAX8 inh HTS – inhibitors of PAX8 transcriptional activity in RMG-I cells. RMG-I TPO-luciferase reporter, SteadyGlo, 24 h. inhibition, % at 12.6 µM. actives 1.2% (n = 360,000). AID 652154;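 active = mean replicate inhibition at least 60% with every replicate also reaching 60%; inconclusive = only one of the two criteria is met; inactive = mean below 60% and not all replicates reaching 60%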;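 also: luciferase light reporting Pax8 driven TPO promoter activity; plate controls were median of neutral control wells for no effect and mitoxantrone controls for full effect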
GSIS activator – primary screen for activators of insulin secretion dependent on glucose, INS-1E cells, GLuc reporter luminescence; INS-1E GLuc reporter insulin secretion, 2-3 h; AID 743287; actives 0.61% (n = 370,000); activation, % at 16.6 µM;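 active = lowest replicate activation of at least 40%, so every replicate reaches that level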;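 also: 0% = median of neutral control wells and 100% = median of IBMX positive control wells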
Env fusion inh – blocks HIV Env-driven cell-cell fusion. HeLa-JRFL Env/CEM21 cell fusion, luciferase. inhibition, % at 12.3 µM. actives 1.1% (n = 360,000). AID 651610;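 active = mean replicate inhibition score of at least 50 and every replicate individually at or above 50; inconclusive = only one of the two criteria met; inactive = mean below 50 and not all replicates reaching 50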;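 also: 0% = plate neutral controls and 100% = maraviroc near 300 nM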
EWS-Fli inh – blocks EWS/Fli oncoprotein-driven transcription; A673 NR0B1-luciferase reporter, viability-normalised; AID 651661; actives 0.67% (n = 350,000); inhibition, % at 12.6 µM;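 active = mean inhibition of at least 50% after viability correction, with every replicate also passing that limit; inconclusive = mean reaches 50% but only one of two replicates passes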;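 also: firefly luciferase signal divided by Alamar Blue viability fluorescence both relative to DMSO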
Numbers without * were called inactive; ? = inconclusive; · = no result given; [ ] = another dose, or the depositor's remark. Shown are actives, neighbours in structure and some others; about 3.1% of the full set was active somewhere.

SMILES	miR-122 sensor	C2C12 statin	PAX8 inh HTS	GSIS activator	Env fusion inh	EWS-Fli inh
CC#CC#Cc1cccc(=O)o1	-0.3	96.8*	44.1	-3.5	-64.7	12.6
C[C@@H]1CCCCO[C@H](CN(C)C(=O)Nc2cccc3ccccc23)[C@H](C)CN([C@@H](C)CO)C(=O)c2cc(NC(=O)Nc3ccc(C(F)(F)F)cc3)ccc2O1	-0.7[16.7 µM]	-2.4	1.5	9.3	-10.0[16.7 µM]	7.0
O=c1c2ccccc2sn1-c1cccc(Cl)c1	-3.9	-4.2	-10.9	-17.7	-3.2	3.1
C[C@@H]1CN([C@@H](C)CO)C(=O)c2cc(NC(=O)Nc3ccc(F)cc3)ccc2O[C@@H](C)CCCCO[C@@H]1CN(C)S(=O)(=O)c1cn(C)cn1	2.9[16.7 µM]	·	-4.2	18.2	-3.2[16.7 µM]	0.7
CSc1cccc2sc(NC(=O)C3=COCCO3)nc12	-2.9	0.5	·	-2.2	-26.6	-79.9
COc1ccc(C)cc1Nc1n[n+](-c2ccccc2)c(-c2cc(OC)c(OC)cc2Br)s1	0.7	-10.5	15.4	5.2	-10.0	7.1
CCCN(C)C[C@H]1Oc2cc(C#Cc3cccc(F)c3)ccc2S(=O)(=O)N([C@H](C)CO)C[C@@H]1C	14.3[16.7 µM]	-0.8	·	-12.3	1.8[16.7 µM]	11.4
COC(=O)CSc1ncnc2scc(-c3ccccc3)c12	-12.4	-7.1	-11.2	59.8*	-3.3	4.1
O=C(Nc1cccc(NC(=O)c2ccccc2F)c1)c1ccccc1	0.3	106.6*	-18.8	23.7	23.8	-8.1
O=C(O)C[C@H]1CC[C@H](NC(=O)CCN2CCCCC2)[C@H](CO)O1	·	·	-2.4	2.3	·	·
Cc1c(C(=O)Nc2ccc(Cl)cn2)oc2ccccc12	0.5	85.6*	19.4	·	-176.6	·
COC(=O)CN1C(=O)C(C)(C)Oc2ccc(C(=O)Nc3ccccc3F)cc21	·	5.3	1.1	11.2	11.4	-13.0
CCC(=O)N1[C@H](CO)[C@H](c2ccc(C#CC3CCCC3)cc2)[C@@H]1CNC(C)C	·	·	·	-6.6	·	·
CC(=O)c1sc(Nc2nc3ccc(F)cc3s2)nc1C	3.3	·	·	·	-131.5	·
COc1ccc2cc(C=NS(=O)(=O)c3ccc(C)cc3)n(C)c2c1	-0.3	-2.8	-8.4	8.1	58.6*	1.8
Cc1nnc(N/N=C/c2ccccc2O)n1N	·	·	49.7	-44.7	2.8	1.9
CCN(CCNC(=O)C1CCN(Cc2nc(-c3ccc(Cl)cc3)oc2C)CC1)c1ccccc1	-11.9	-17.5	15.7	·	7.7	·
CC(O)c1nc2ccccc2n1C1CCCCC1 (configuration not stated)	-5.9	6.3	·	63.1*	·	·
C[C@H](CO)N1C[C@H](C)[C@@H](CN(C)S(=O)(=O)c2cn(C)cn2)Oc2c(NC(=O)CCC(F)(F)F)cccc2C1=O	·	·	·	27.1	·	·
CC(=O)N(C)C[C@@H]1Oc2ccc(NS(C)(=O)=O)cc2C(=O)N(C)C[C@H]1C	·	·	·	5.4	·	·
CCOc1ccc(C(=O)N/N=C/c2cc(Cl)ccc2[N+](=O)[O-])cc1	·	·	-17.7	91.8*	-12.5	·
CCCC(=O)C1=C(SCC)CC(C)(C)C(C(=O)OC)C1=O (configuration not stated)	-3.0	-22.4	·	·	·	·
COCCNC(=O)Nc1ccc2nc(-c3cccs3)c(-c3cccs3)nc2c1	-8.3	125.0*	2.4	·	-18.9	·
C[C@H](CO)N1C[C@H](C)[C@H](CN(C)C(=O)NC2CCCC2)Oc2ncc(C#CC3CCCCC3)cc2C1=O	18.6[16.7 µM]	8.0	·	-34.3	-27.9[16.7 µM]	-4.5
Cc1cc(C)c(C)c(S(=O)(=O)NCc2ccncc2)c1C	122.1*	-3.0	22.7	-26.0	57.1*	44.3
SMILES	miR-122 sensor	C2C12 statin	PAX8 inh HTS	GSIS activator	Env fusion inh	EWS-Fli inh
C[C@H](CO)N1C[C@H](C)[C@H](CN(C)Cc2ccc(C(F)(F)F)cc2)OCCCC[C@H](C)Oc2ccc(NC(=O)Nc3ccccc3)cc2C1=O	-5.8[16.7 µM]	·	84.9*	11.7	72.8*[16.7 µM]	15.0
C[C@H]1CCC/C=C/[C@@H]2C[C@H](O)C[C@H]2[C@H](O)[C@H](S(=O)c2ccc(O)cc2)CC(=O)O1 (some centres not stated)	-6.4	·	110.9*	·	48.4	65.7*
O=C(C[C@H]1C[C@H]2c3cc(NC(=O)c4ccc5c(c4)OCO5)ccc3O[C@H]2[C@@H](CO)O1)NCc1ccc(Oc2ccccc2)cc1	-1.6[16.7 µM]	-44.9	-20.2	0.1	42.4[16.7 µM]	-14.0
O=C(CCN1C(=O)/C(=C/c2cccs2)SC1=S)N1CCCCC1	-0.4	-6.7	69.5*	1.0	-3.3	10.8
C[C@@H]1CN([C@H](C)CO)C(=O)c2ccccc2-c2ccccc2CO[C@H]1CN(C)S(=O)(=O)c1ccc(Cl)cc1	·	·	-14.7	-6.1	11.3[16.7 µM]	0.6
CC1=C(C(N)=O)C(c2cccnc2)n2nc(SCc3ccccc3Cl)nc2N1 (configuration not stated)	-4.3	·	·	·	·	·
Cc1ccc(S(=O)(=O)Nc2ccc3c(c2)CC(=O)N([C@H](C)CO)C[C@H](C)[C@H](CN(C)S(=O)(=O)c2cn(C)cn2)O3)cc1	4.0[16.7 µM]	-26.6	-18.1	13.6	18.4[16.7 µM]	-3.5
Cn1c(O)c(C2=c3ccccc3=NC2=O)sc1=Nc1ccc(Cl)cc1	-1.4	97.4*	-15.4	·	-68.7	·
O=C(Nc1ccc(C(F)(F)F)cc1)Nc1ccc2c(c1)[C@H]1C[C@H](CC(=O)N3CCc4ccccc4C3)O[C@@H](CO)[C@H]1O2	4.0[16.7 µM]	-66.6	43.2	-7.1	7.2[16.7 µM]	-2.4
C[C@H](CO)N1C[C@H](C)[C@H](CN(C)C(=O)Nc2ccccc2F)Oc2ncc(C#CCN(C)C)cc2C1=O	·	·	-12.0	10.4	·	6.3
CC(=O)Nc1ccc(/C=N/NS(=O)(=O)c2cc(C)ccc2C)cc1	463.8*	·	13.4	2.9	-1.1	5.3
Cc1ccc(S(=O)(=O)Nc2ccccc2C(C(=O)OC(C)(C)C)C(=O)OC(C)(C)C)cc1	·	·	5.9	-25.9	57.4*	10.7
C[C@@H]1CN([C@@H](C)CO)C(=O)c2c(c3ccccc3n2C)-c2ccccc2CO[C@@H]1CN(C)C(=O)[C@@H](Cc1ccccc1)N(C)C	·	-24.2	37.7	3.3	-110.1[16.7 µM]	15.0
CCCN(C)C[C@H]1OCCCC[C@@H](C)Oc2ccc(NC(=O)Nc3ccc(C(F)(F)F)cc3)cc2C(=O)N([C@H](C)CO)C[C@H]1C	-12.8[16.7 µM]	·	82.3*	-5.2	8.1[16.7 µM]	-5.0
Cc1ccc(S(=O)(=O)N(C)C[C@H]2OCCCC[C@H](C)Oc3ccc(NS(=O)(=O)c4ccc(F)cc4)cc3C(=O)N([C@@H](C)CO)C[C@@H]2C)cc1	4.4[16.7 µM]	7.1	71.8*	-10.6	-23.5[16.7 µM]	26.1
COc1ccccc1NS(=O)(=O)c1cccc(C(=O)N/N=C/c2ccc3c(c2)OCCO3)c1	·	·	-27.8	-13.9	-14.6	·
O=C(C[C@@H]1C[C@@H]2c3cc(NC(=O)Nc4ccccc4F)ccc3O[C@@H]2[C@H](CO)O1)NCc1ccc(Oc2ccccc2)cc1	-0.2[16.7 µM]	3.4	82.3*	7.8	2.5[16.7 µM]	-4.8
